Out of some 3,200 compounds screened, about 300 (9.4%) showed activity. The sample as a whole holds a higher share of actives than the screen did.
Test system: A673/TR/shEF
Experiment: cell viability (LOESS-normalised, relative to median of negative controls) (log2 ratio); higher = more viable cells (less compound effect), active = hit call of the paper (over 3 MAD below the median)
Settings: treatment time: 72 h
Outline: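 A673/TR/shEF Ewing sarcoma cells were plated at 1,500 per well in 384-well plates and cultured with or without doxycycline, added 24 h before compounds, to induce EWS-FLI1 shRNA knockdown. Library compounds at two or more concentrations, alongside DMSO controls, were applied for three days. Cell viability was measured by CellTiter-Glo luminescence on an Envision reader. Readings were LOESS-corrected per plate, divided by the median of negative controls and log2-transformed, and hits were wells lying at least three median absolute deviations from the median of all screened wells.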

[1] = 0.103 µM, library screen: screen3, EWS-FLI1 expression: high (no doxycycline)
[2] = 0.103 µM, library screen: screen3, EWS-FLI1 expression: low (doxycycline-induced shRNA knockdown)
[3] = 0.25 µM, library screen: screen1, EWS-FLI1 expression: high (no doxycycline)
[4] = 0.25 µM, library screen: screen1, EWS-FLI1 expression: low (doxycycline-induced shRNA knockdown)
[5] = 0.25 µM, library screen: screen2, EWS-FLI1 expression: high (no doxycycline)
[6] = 0.25 µM, library screen: screen2, EWS-FLI1 expression: low (doxycycline-induced shRNA knockdown)
[7] = 0.308 µM, library screen: screen3, EWS-FLI1 expression: high (no doxycycline)
[8] = 0.308 µM, library screen: screen3, EWS-FLI1 expression: low (doxycycline-induced shRNA knockdown)
[9] = 0.926 µM, library screen: screen3, EWS-FLI1 expression: high (no doxycycline)
[10] = 0.926 µM, library screen: screen3, EWS-FLI1 expression: low (doxycycline-induced shRNA knockdown)
[11] = 2.5 µM, library screen: screen1, EWS-FLI1 expression: high (no doxycycline)
[12] = 2.5 µM, library screen: screen1, EWS-FLI1 expression: low (doxycycline-induced shRNA knockdown)
[13] = 2.5 µM, library screen: screen2, EWS-FLI1 expression: high (no doxycycline)
[14] = 2.5 µM, library screen: screen2, EWS-FLI1 expression: low (doxycycline-induced shRNA knockdown)
[15] = 2.8 µM, library screen: screen3, EWS-FLI1 expression: high (no doxycycline)
[16] = 2.8 µM, library screen: screen3, EWS-FLI1 expression: low (doxycycline-induced shRNA knockdown)
[17] = 8.3 µM, library screen: screen3, EWS-FLI1 expression: high (no doxycycline)
[18] = 8.3 µM, library screen: screen3, EWS-FLI1 expression: low (doxycycline-induced shRNA knockdown)
[19] = 25 µM, library screen: screen3, EWS-FLI1 expression: high (no doxycycline)
[20] = 25 µM, library screen: screen3, EWS-FLI1 expression: low (doxycycline-induced shRNA knockdown)

Measured: cell viability (log2)

Nc1ccn([C@@H]2O[C@H](CO)[C@@H](O)[C@@H]2O)c(=O)n1
inactive: [2] -0.0158 | [3] 0.0194 | [4] 0.174 | [6] 0.162 | [7] -0.0966 | [8] 0.00929 | [10] -0.00593 | [12] 0.0115 | [14] -0.0511 | [16] -0.023
active: [1] -0.206 | [5] -0.179 | [9] -0.377 | [11] -0.85 | [13] -1.17 | [15] -0.966 | [17] -1.5 | [18] -0.184 | [19] -2.24 | [20] -0.544

Nc1ncn([C@@H]2O[C@H](CO)[C@@H](O)[C@H]2O)c(=O)n1
active: 25 µM, library screen: screen2, EWS-FLI1 expression: high (no doxycycline) -0.117
inactive: 0.025 µM, library screen: screen2, EWS-FLI1 expression: high (no doxycycline) 0.00187 | 0.025 µM, library screen: screen2, EWS-FLI1 expression: low (doxycycline-induced shRNA knockdown) 0.0749 | [3] 0.0677 | [4] 0.0883 | [5] 0.0549 | [6] 0.0892 | [11] 0.046 | [12] 0.161 | [13] 0.0659 | [14] 0.0803 | 25 µM, library screen: screen2, EWS-FLI1 expression: low (doxycycline-induced shRNA knockdown) -0.00278

Nc1ccn([C@@H]2O[C@H](CO)[C@@H](O)C2(F)F)c(=O)n1
active: [1] -1.19 | [2] -0.155 | [7] -1.43 | [8] -0.392 | [9] -1.81 | [10] -0.473 | [15] -1.98 | [16] -0.588 | [17] -2.08 | [18] -0.562 | [19] -2.16 | [20] -0.572

Nc1ncn([C@H]2C[C@H](O)[C@@H](CO)O2)c(=O)n1
inactive: [1] -0.0304 | [2] 0.0527 | [7] -0.025 | [8] 0.0562 | [9] -0.0731 | [10] 0.022 | [15] -0.0569 | [16] 0.0493 | [17] -0.0462 | [18] 0.058 | [19] -0.117 | [20] 0.0388

CC(=O)Oc1ccc2c(c1)CCC1C2CCC2(C)C(=O)CCC12 (configuration not stated)
inactive: [3] 0.0434 | [4] -0.0193 | [11] 0.146 | [12] 0.0428

N.N.N.N.N.O.[Ru+2]
inactive: [5] 0.216 | [6] 0.0909 | [13] 0.256 | [14] 0.0639

CCC/C=C/C=C/C1CC(O)C(O)C(=O)C1C=O (configuration not stated)
inactive: [3] -0.0508 | [4] 0.0579 | [11] 0.0447 | [12] 0.105

C=C1CC[C@@H]2[C@H](CC2(C)C)C(=O)CC[C@@H]1O
inactive: [3] 0.0475 | [4] 0.00133 | [11] 0.0814 | [12] 0.0623

C=C1C(C)(C)[C@@]2(Cl)C(Cl)[C@]1(Cl)C(Cl)(Cl)C2(Cl)Cl (some centres not stated)
inactive: [3] 0.0218 | [4] 0.106 | [11] 0.0433 | [12] 0.0358

COc1ccccc1CN1CCN(Cc2ccc(OC)c(OC)c2OC)CC1
inactive: [3] 0.0684 | [4] 0.104 | [11] 0.0567 | [12] 0.0723

CC[C@H]1OC(=O)[C@H](C)[C@@H](O[C@H]2C[C@@](C)(OC)[C@@H](O)[C@H](C)O2)[C@H](C)[C@@H](O[C@@H]2O[C@H](C)C[C@H](N(C)C)[C@H]2O)[C@](C)(O)C[C@@H](C)/C(=N/OCOCCOC)[C@H](C)[C@@H](O)[C@]1(C)O
inactive: [3] 0.13 | [4] 0.107 | [11] 0.122 | [12] 0.103

C/C=C/CC(C)C(O)C1C(=O)NC(CC)C(=O)N(C)CC(=O)N(C)C(CC(C)C)C(=O)NC(C(C)C)C(=O)N(C)C(CC(C)C)C(=O)NC(C)C(=O)NC(C)C(=O)N(C)C(CC(C)C)C(=O)N(C)C(CC(C)C)C(=O)N(C)C(C(C)C)C(=O)N1C (configuration not stated)
inactive: [3] 0.0736 | [4] 0.0415 | [5] 0.25 | [6] 0.127 | [11] 0.0328 | [12] 0.00672 | [13] 0.11 | [14] 0.104

CC(C)(O)[C@@H]1CC[C@](C)([C@H]2[C@@H](O)C[C@@]3(C)[C@@H]4C[C@H](O[C@@H]5O[C@H](CO)[C@@H](O)[C@H](O)[C@H]5O)[C@H]5C(C)(C)[C@@H](O[C@@H]6OC[C@@H](O)[C@H](O)[C@H]6O)CC[C@@]56C[C@@]46CC[C@]23C)O1
inactive: [1] 0.0688 | [2] 0.0886 | [7] 0.0588 | [8] 0.038 | [9] 0.056 | [10] 0.105 | [15] 0.044 | [16] -0.00938 | [17] 0.0806 | [18] 0.0911 | [19] 0.0188 | [20] 0.0301

CC(=O)O[C@H]1CC[C@@]2(C)[C@@H](CC[C@@H]3[C@@H]2CC[C@]2(C)[C@@H]4[C@H](C[C@@H]32)O[C@]2(CC[C@@H](C)CO2)[C@H]4C)C1
inactive: [3] 0.0876 | [4] 0.0708 | [11] 0.176 | [12] 0.151

CC1=C(Cl)C(O)=CC(=O)C12Oc1cc(O)c(Cl)c(C)c1C2=O (configuration not stated)
inactive: [3] 0.0863 | [4] 0.0945 | [11] 0.127 | [12] 0.13

CSCC[C@H](NC=O)C(=O)N[C@@H](Cc1ccccc1)C(=O)O
inactive: [3] 0.0894 | [4] 0.169 | [11] 0.0791 | [12] 0.113

C/C=C(/C)C(=O)O[C@@H]1c2c(ccc3ccc(=O)oc23)OC(C)(C)[C@@H]1OC(C)=O
inactive: [3] -0.0115 | [4] 0.00938 | [11] 0.181 | [12] 0.0803

C[C@@H]1O[C@@H](O[C@H]2[C@H](O[C@H]3CC[C@@]4(C)[C@@H](CC[C@]5(C)[C@@H]4CC=C4[C@@H]6CC(C)(C)CC[C@]6(C(=O)O)CC[C@]45C)[C@]3(C)CO)OC[C@H](O)[C@@H]2O)[C@H](O)[C@H](O)[C@H]1O
inactive: [3] 0.0421 | [4] 0.11 | [11] 0.089 | [12] 0.0617

CC(=O)N1CCN(c2nc(-c3ccccc3)c3cc(Br)ccc3n2)CC1
inactive: [3] 0.0769 | [4] 0.0692 | [11] 0.115 | [12] 0.105

COc1ccccc1/C=C/c1nc(O)c([N+](=O)[O-])c(=O)[nH]1
inactive: [3] 0.123 | [4] 0.138 | [11] 0.0902 | [12] 0.00102

CCOC(=O)c1c[nH]c2ccc(OC)cc2c1=O
inactive: [3] 0.15 | [4] 0.1 | [11] 0.112 | [12] 0.121

CC(C)[C@@H](C)/C=C/[C@@H](C)[C@H]1CC[C@H]2C3=CC=C4C[C@@H](O)CC[C@]4(C)[C@H]3CC[C@]12C
inactive: [3] 0.0837 | [4] 0.11 | [11] 0.0787 | [12] 0.0538

COc1cc(Nc2c(C#N)cnc3cc(OCCCN4CCN(C)CC4)c(OC)cc23)c(Cl)cc1Cl
active: [19] -1.59 | [20] -0.647
inactive: [1] 0.00802 | [2] 0.123 | [7] 0.0466 | [8] 0.063 | [9] 0.0151 | [10] 0.16 | [15] -0.0156 | [16] 0.139 | [17] -0.148 | [18] -0.136

COc1cc(C(=O)OCCCN2CCCN(CCCOC(=O)c3cc(OC)c(OC)c(OC)c3)CC2)cc(OC)c1OC
inactive: [5] 0.105 | [6] 0.0948 | [13] 0.199 | [14] 0.123

COc1cc2c(Oc3ccc4[nH]c(C)cc4c3F)ncnc2cc1OCCCN1CCCC1
inactive: [1] 0.0825 | [2] 0.0561 | [7] 0.034 | [8] 0.013 | [9] 0.0586 | [10] 0.0142 | [15] 0.0459 | [16] 0.0297 | [17] -0.077 | [18] 0.092 | [19] 0.0238 | [20] 0.0041

O=C(O)CSc1nnc(-c2ccc(Cl)cc2Cl)n1-c1ccccc1
inactive: [3] 0.109 | [4] 0.165 | [11] 0.15 | [12] 0.122

COc1c(C(=O)O)ccc2c1CCC(C)(C)O2
inactive: [3] 0.0873 | [4] 0.0519 | [11] 0.206 | [12] -0.0164

CCOc1ccc(C(=O)Nc2cccc(OC)c2)cc1Cl
inactive: [3] 0.0358 | [4] 0.0408 | [11] 0.151 | [12] 0.0428

CCOc1ccc(C(=O)Nc2ccc(NC(=O)CC)cc2)cc1Cl
inactive: [3] 0.102 | [4] 0.0179 | [11] 0.0812 | [12] -0.0835

CCOc1cc2ncc(C#N)c(Nc3ccc(OCc4ccccn4)c(Cl)c3)c2cc1NC(=O)/C=C/CN(C)C
inactive: [1] 0.0468 | [2] 0.0085 | [7] -0.038 | [8] -0.0155 | [9] -0.0139 | [10] -0.00326 | [15] -0.0436 | [16] -0.282 | [19] -0.035 | [20] -0.415
active: [17] -0.204 | [18] -0.529

CCOc1cc2ncc(C#N)c(Nc3ccc(F)c(Cl)c3)c2cc1NC(=O)/C=C/CN(C)C
inactive: [1] 0.06 | [2] 0.0264 | [7] 0.0695 | [8] 0.0377 | [9] 0.0744 | [10] -0.098 | [17] -0.14 | [18] -0.477
active: [15] -0.201 | [16] -0.422 | [19] -1.43 | [20] -0.678

COc1cccc(-n2c(C)c(C(C)=O)c(C(C)=O)c2C)c1
inactive: [3] -0.0313 | [4] 0.00668 | [11] 0.0772 | [12] -0.0891
